Holding throughout (test): NCI-60 one-dose screen, 48 h (100 = growth as untreated, 0 = no growth, -100 = all killed)
Conditions in all cases: 10 µM unless noted

Assay [1] has as its system NCI-H23 lung.
In assay [2] the test system is NCI-H226 lung.
In assay [3] the test system is NCI-H322M lung.
Assay [4] relates to HOP-62 NSCLC.
Assay [5] concerns NCI-H460 lung.
The subject of assay [6] is NCI-H522 lung.
Assay [7] relates to A549/ATCC NSCLC.
Assay [8] relates to 786-0 renal.
The subject of assay [9] is COLO 205 colon.
Assay [10] deals with DU-145 prostate.
Assay [11] relates to K-562 leukemia.
In assay [12] the test system is MALME-3M melanoma.
Assay [13] deals with MDA-MB-231 breast.
The subject of assay [14] is RXF 393 renal.
The test system of assay [15] is SF-268 CNS.
In assay [16] the test system is SF-295 CNS.
The test system of assay [17] is SF-539 CNS.
In assay [18] the test system is UACC-257 melanoma.
Assay [19] has as its system M14 melanoma.

Compounds without any hit were thinned out: in the full panel of roughly 83,000, 20% have a hit.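 The test compound was applied at a single concentration to cells in 96-well plates for 48 hours, and percent growth was recorded.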 A number with no mark means an inactive call. Calls of active or inactive are those of the source. Rule for the calls: active = growth percent below 10; inactive = the rest.

In the case of `O=C(/C=C/c1ccco1)c1ccccc1O`, the growth in assay [1] was 93.5%; in [2] it was 99.6%; in assay [3], 105%; in assay [4], 109%; in assay [5] it was 108%; in [6], 88.3%. In addition, the growth in [7] is 101%; in assay [8] it was 96.8%; in [9] it was 119%; in assay [10], 108%; in assay [11] it was 117%; in assay [12], 121%. In addition, the growth in assay [13] is 111%; in assay [14], 92.4%; in assay [15], 99.4%; in assay [16] it was 110%; in assay [17] it was 98.2%; in assay [18] it was 112%. The growth in [19] is 105%.
As for `COc1ccc(Cl)cc1Nc1nc(C(F)(F)F)ccc1C(=O)NN`, the growth in [1] was 39.9%; in assay [2] it was 24.1%; in assay [3] it was 4.64% (active); in assay [4], -30.8% (active); in [5] it was 70.3%; in assay [6], 12.9%. Besides, the growth in [7] was 47.6%; in [8], 2.09% (active); in [9] it was 12.5%; in assay [10] it was 40%; in [11] it was 55.7%; in assay [12], 8.85% (active). Also, the growth in assay [13] was 5.57% (active); in assay [14], -3.01% (active); in assay [15], 26.4%; in assay [16] it was 16.7%; in assay [17], 31.2%; in assay [18], 28.3%. Further, the growth in assay [19] was 38%.
With `Cc1ccc([C@H]2c3[nH]c4ccccc4c3C[C@H]3C(=O)N(CCCCCCC(=O)NO)CC(=O)N23)cc1`, the growth in assay [1] is 63.8%; in assay [2] it was 94.2%; in assay [3] it was 55.6%; in assay [4], 52.9%; in assay [5] it was 48.7%; in assay [6], 24.2%. The growth was 85.6% in assay [7]; 82.1% in [8]; 47.3% in [9]; 60.5% in assay [10]; 20.2% in [11]; 19.5% in assay [12]. The growth was 44.4% in assay [13]; 51.5% in [14]; 68.6% in assay [15]; 67.4% in [16]; 52.6% in [17]; 50.5% in [18]. Moreover, in assay [19], the growth was 43.6%.
Take `Cn1c(-c2ccccc2)cc(=O)n1-c1ccccc1`: the growth is 96% in assay [1]; 102% in [2]; 103% in assay [3]; 108% in [4]; 117% in assay [5]; 107% in assay [6]. The growth is 102% in [7]; 107% in assay [8]; 121% in [9]; 120% in assay [10]; 110% in assay [11]; 113% in [12]. Further, the growth is 100% in assay [13]; 115% in assay [14]; 112% in assay [15]; 122% in [16]; 101% in [17]; 97.4% in [18]. For the same molecule, the growth in assay [19] was 110%.
For `Nc1nc(N)c2cc(NCc3ccc(Cl)c(Cl)c3)ccc2n1`, the growth was -88% (active) in [1]; -74.8% (active) in assay [2]; -79% (active) in [3]; -85.6% (active) in assay [4]; -75.7% (active) in assay [5]; -69.8% (active) in assay [6]. Moreover, the growth was -90.2% (active) in [7]; -89.7% (active) in assay [8]; -90.7% (active) in assay [9]; -94.8% (active) in assay [10]; -62.2% (active) in [11]; -64.9% (active) in [12]. In addition, the growth in assay [13] is -86.8% (active); in assay [14], -82.7% (active); in assay [15], -83.2% (active); in [16], -80.5% (active); in assay [17], -89.9% (active); in [18] it was -83% (active). Also, the growth in [19] was -84% (active).
As for `Clc1ccc(-c2cnc3nonc3n2)s1`, the growth is 74.3% in assay [1]; 100% in assay [2]; 96.6% in [3]; 84.5% in assay [4]; 92.6% in assay [5]; 53.5% in [6]. The growth in assay [7] is 85%; in assay [8] it was 86.1%; in assay [9], 67.6%; in [10], 89.7%; in [11], 41.7%; in assay [12] it was 83%. Besides, the growth in [13] is 85.2%; in assay [14] it was 109%; in assay [15], 82.7%; in assay [16] it was 92.8%; in assay [17], 97.5%; in [18], 64.4%. For the same molecule, in assay [19], the growth was 86.6%.
As for `O/N=C1\c2ccccc2-c2ccc(Br)cc21`, the growth in assay [1] was 96.1%; in assay [2], 103%; in assay [3] it was 101%; in [4], 113%; in assay [5], 106%; in assay [6] it was 95.8%. The growth was 97.4% in assay [7]; 98.6% in [8]; 136% in assay [9]; 110% in assay [10]; 98.7% in assay [11]; 103% in assay [12]. The growth is 107% in [13]; 116% in assay [14]; 102% in assay [15]; 99.2% in assay [16]; 97.8% in assay [17]; 106% in [18]. The growth in assay [19] is 129%.
Take `Nc1c(C(=O)Nc2ccccc2)sc2nc3c(cc12)C(=O)CCC3`: the growth is 39.5% in assay [1]; 68% in assay [2]; 67.1% in assay [3]; 39.9% in assay [4]; 12.9% in assay [5]; -33.8% (active) in [6]. Further, the growth was 19.7% in assay [7]; 36.2% in [8]; -18.4% (active) in assay [9]; 0.618% (active) in assay [10]; 17.1% in assay [11]; 76.2% in [12]. The growth in [13] is 52.1%; in assay [14] it was -9.9% (active); in assay [15], 53.4%; in [16], -12.4% (active); in assay [17], 0.845% (active); in assay [18], 52.8%. Moreover, in assay [19], the growth is 1.11% (active).
`CN(C)CCCn1c(=O)c2cc([N+](=O)[O-])ccc2c2cnc3[nH]ccc3c21`: the growth is 58.8% in [1]; 44.3% in assay [2]; 46.3% in assay [3]; 45.1% in assay [4]; 17.3% in assay [5]; 17.9% in assay [6]. The growth is 41.5% in assay [7]; 7.2% (active) in assay [8]; 28% in [9]; 50.5% in assay [10]; -32.4% (active) in assay [11]; 68.8% in assay [12]. Moreover, the growth in assay [13] is 65.5%; in [14] it was 56.3%; in assay [15], 45.9%; in [16], 43.9%; in assay [17], 50.9%; in assay [18] it was 87.2%. The growth in [19] was 67.6%.
Turning to `Oc1ccc(-c2nnc3c4[nH]ccc4ncn23)cc1`, the growth is 91.5% in assay [1]; 100% in [2]; 98.2% in assay [3]; 100% in assay [4]; 90.1% in assay [5]; 81.5% in [6]. Besides, the growth in [7] is 93.7%; in [8], 95.6%; in assay [9], 105%; in [10], 97.2%; in assay [11], 98.4%; in assay [12] it was 94.5%. Also, the growth in assay [13] is 92%; in assay [14], 113%; in assay [15], 103%; in [16], 101%; in assay [17], 101%; in assay [18], 117%. Moreover, in [19], the growth was 104%.
`CN(C)CCCN1c2ccccc2CCc2ccccc21`: the growth is 129% in assay [1]; 104% in assay [2]; 108% in assay [3]; 82.2% in assay [4]; 113% in [5]; 88.2% in [6]. Further, the growth is 95.8% in [7]; 95.7% in [8]; 78% in assay [9]; 113% in [10]; 94.9% in [11]; 151% in assay [12]. Further, the growth in [13] was 79%; in [14], 78.6%; in [15], 95.1%; in assay [16] it was 106%; in [17] it was 117%; in assay [18], 103%. The growth in assay [19] was 128%.
Regarding `CC1=C(/C=C/C(C)=C/C=C(C(=O)O)\C(C)=C\C(=O)O)C(C)(C)CCC1`, the growth is 101% in assay [1]; 112% in assay [2]; 103% in assay [3]; 108% in assay [4]; 104% in assay [5]; 77.9% in assay [6]. The growth in assay [7] is 93.7%; in [8], 99.5%; in assay [9], 112%; in [10], 109%; in [11] it was 87%; in assay [12] it was 128%. Moreover, the growth in [13] was 98.6%; in [14], 106%; in assay [15] it was 100%; in assay [16] it was 130%; in assay [17], 93.6%; in assay [18], 92.4%. Also, in [19], the growth is 101%.

(Values after PubChem BioAssay (NCI).)
